Test results from PubChem BioAssay (NCATS).
Inconclusive results are not listed. Active and inactive are the calls of the source. The call rests on the fitted dose curve; in most records, active means well fitted curve in the direction sought with a large enough effect; inconclusive means small, poorly fitted or top-dose-only effect, or another doubt; inactive means no such curve, though single readings can be large; an effect the other way counts as inactive or inconclusive. Where a SMILES comes first, the peptide text is derived from it. [ ]: non-standard residue; d: D form. PhLac = O=C(O)[CH](O)Cc1ccccc1; NMeV = CN[CH](C(=O)O)C(C)C

What was measured:
KB-3-1 = experiment: Cytotoxic Profiling of Annotated Libraries Using Quantitative High-Throughput Screening (AID 1296008); settings: Five cell lines viability, CellTiter-Glo ATP luminescence, 48-72 h; max response: stronger effect = lower value; further: nearly all actives have a fitted effect of over 60% in size; on max response: on the % scale 0 is the no-effect control and ±100 the full control effect
Summary of the method: (§1)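 Cells exposed to compounds for 48 or 72 hr at 37 degrees Celsius. Viability read as ATP-coupled luminescence with CellTiter-Glo after 10 min at room temperature.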

NIH3T3 = experiment: as above; settings: Five cell lines viability, CellTiter-Glo ATP luminescence, 48-72 h; max response: stronger effect = lower value
Summary of the method: as §1

HEK293T [1] = experiment: qHTS assay to identify novel small-molecules to repurpose for Merkel cell carcinoma treatment (AID 1296009); settings: MCC and control cell lines, CellTiter-Glo viability, 72 h; series mostly up to 44.8 µM; further: nearly all actives have a fitted effect of over 60% in size
Summary of the method: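 Cells were incubated with compound for 72 hr at 37 degree celsius before CellTiter-Glo addition. Luminescence was normalized with no-cell wells as full cytotoxicity and DMSO as baseline.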

C33A = experiment: Primary qHTS to identify gynecologic anti-cancer compounds using libraries of approved drugs and bioactive compounds (AID 1345084); settings: Gynecologic cancer cell panel viability, ATPlite luminescence, 48 h; series mostly up to 57.5 µM; further: on the % scale 0 is the no-effect control and ±100 the full control effect; nearly all actives have a fitted effect of over 55% in size
Summary of the method: (§2)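 Five-point cytotoxicity, 48 h drug exposure at 37 C, 5% CO2, on cells seeded 16 h beforehand. ATP content read by ATPlite luminescence.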

CAOV3 = experiment: as above; settings: Gynecologic cancer cell panel viability, ATPlite luminescence, 48 h; series mostly up to 57.5 µM
Summary of the method: as §2

CASKI = experiment: as above; settings: Gynecologic cancer cell panel viability, ATPlite luminescence, 48 h; series mostly up to 57.5 µM
Summary of the method: as §2

Es-2 = experiment: as above; settings: Gynecologic cancer cell panel viability, ATPlite luminescence, 48 h; series mostly up to 57.5 µM
Summary of the method: as §2

HeLa = experiment: as above; settings: Gynecologic cancer cell panel viability, ATPlite luminescence, 48 h; series mostly up to 57.5 µM
Summary of the method: as §2

Hek293T [2] = experiment: as above; settings: Gynecologic cancer cell panel viability, ATPlite luminescence, 48 h, control line for the selectivity index; series mostly up to 57.5 µM
Summary of the method: as §2

JEG-3 = experiment: as above; settings: Gynecologic cancer cell panel viability, ATPlite luminescence, 48 h; series mostly up to 57.5 µM
Summary of the method: as §2

OV90 = experiment: as above; settings: Gynecologic cancer cell panel viability, ATPlite luminescence, 48 h; series mostly up to 57.5 µM
Summary of the method: as §2

PA-1 = experiment: as above; settings: Gynecologic cancer cell panel viability, ATPlite luminescence, 48 h; series mostly up to 57.5 µM
Summary of the method: as §2

COc1cc(/C=C/C(=O)OC2CC(OC(C)=O)C(OC(C)=O)C3C2CCC2C(=O)OC(c4ccoc4)CC23C)ccc1O[C@@H]1O[C@H](CO)[C@@H](O)[C@H](O)[C@H]1O (some centres undefined)
inactive: max response (KB-3-1) -0.283% | max response (NIH3T3) -18.6% | Potency (HEK293T [1]) | Potency (C33A) | Potency (CAOV3) | Potency (CASKI) | Potency (Es-2) | Potency (HeLa) | Potency (Hek293T [2]) | Potency (JEG-3) | Potency (OV90) | Potency (PA-1)

COc1c(OC2OC(CO)C(O)C(O)C2O)ccc(O)c1C(=O)OCc1ccccc1O[C@@H]1O[C@H](CO)[C@@H](O)[C@H](O)[C@H]1O (some centres undefined)
inactive: outcome (KB-3-1) | max response (NIH3T3) -1.73% | Potency (HEK293T [1]) | Potency (C33A) | Potency (CAOV3) | Potency (CASKI) | Potency (Es-2) | Potency (HeLa) | Potency (Hek293T [2]) | Potency (JEG-3) | Potency (OV90) | Potency (PA-1)

CC(/C=C/C1(O)C2(C)COC1(C)CC(=O)C2)O[C@@H]1O[C@H](CO)[C@@H](O)[C@H](O)[C@H]1O (some centres undefined)
inactive: outcome (KB-3-1) | max response (NIH3T3) 3.43% | Potency (HEK293T [1]) | Potency (C33A) | Potency (CAOV3) | Potency (CASKI) | Potency (Es-2) | Potency (HeLa) | Potency (Hek293T [2]) | Potency (JEG-3) | Potency (OV90) | Potency (PA-1)

COC1=Cc2c(nc3n(c2=O)C(C)C(=O)NC3(O)C(C)C)OC=C1 (centres undefined)
inactive: max response (KB-3-1) 6.94% | max response (NIH3T3) 2.45% | Potency (HEK293T [1]) | Potency (C33A) | Potency (CAOV3) | Potency (CASKI) | Potency (Es-2) | Potency (HeLa) | Potency (Hek293T [2]) | Potency (JEG-3) | Potency (OV90) | Potency (PA-1)

CC1(C)CCC2(C(=O)OC3OC(COC4OC(CO)C(O)C(O)C4O)C(O)C(O)C3O)CCC3(C)C(=CCC4C5(C)CCC(O)C(C)(C(=O)O)C5CCC43C)C2C1O (centres undefined)
inactive: outcome (KB-3-1) | max response (NIH3T3) 4.9% | outcome (HEK293T [1]) inactive [at 9.27 µM] | activity change, negative = cytotoxicity (C33A) 2.23% [at 11.6 µM] | activity change, negative = cytotoxicity (CAOV3) 3.42% [at 11.6 µM] | activity change, negative = cytotoxicity (CASKI) 3.04% [at 11.6 µM] | activity change, negative = cytotoxicity (Es-2) 4.39% [at 11.6 µM] | activity change, negative = cytotoxicity (HeLa) -15.3% [at 11.6 µM] | activity change, negative = cytotoxicity (Hek293T [2]) 4.46% [at 11.6 µM] | activity change, negative = cytotoxicity (JEG-3) -2.36% [at 11.6 µM] | activity change, negative = cytotoxicity (OV90) 0.278% [at 11.6 µM] | activity change, negative = cytotoxicity (PA-1) -2.93% [at 11.6 µM]

C[C@]12CCC(=O)C=C1[C@@H](O)C[C@@H]1[C@@H]2[C@@H](O)C[C@@]2(C)[C@H]1CC[C@]2(O)C(=O)CO
inactive: max response (KB-3-1) 8.45% | outcome (NIH3T3) | Potency (HEK293T [1]) | Potency (C33A) | Potency (CAOV3) | Potency (CASKI) | Potency (Es-2) | Potency (HeLa) | Potency (Hek293T [2]) | Potency (JEG-3) | Potency (OV90) | Potency (PA-1)

COc1cc2c(cc1O)C1(OC)Cc3ccc4c(c3C1N(C)CC2)OCO4 (centres undefined)
inactive: max response (KB-3-1) 9.56% | max response (NIH3T3) 2.76% | Potency (HEK293T [1]) | Potency (C33A) | Potency (CAOV3) | Potency (CASKI) | Potency (Es-2) | Potency (HeLa) | Potency (Hek293T [2]) | Potency (JEG-3) | Potency (OV90) | Potency (PA-1)

CC1=CC(=O)C2C(C)(C)CC(O)CC2(C)C1CO (centres undefined)
inactive: outcome (KB-3-1) | max response (NIH3T3) 2.39% | Potency (HEK293T [1]) | Potency (C33A) | Potency (CAOV3) | Potency (CASKI) | Potency (Es-2) | Potency (HeLa) | Potency (Hek293T [2]) | Potency (JEG-3) | Potency (OV90) | Potency (PA-1)

O=S(=O)(Nc1ccc(C(O)(C(F)(F)F)C(F)(F)F)cc1)c1cccs1
inactive: max response (KB-3-1) 6.97% | outcome (NIH3T3) | Potency (HEK293T [1]) | Potency (C33A) | Potency (CAOV3) | Potency (CASKI) | Potency (Es-2) | Potency (HeLa) | Potency (Hek293T [2]) | Potency (JEG-3) | Potency (OV90) | Potency (PA-1)

CC(C)C(C(=O)N1CCCC1C(=O)O)N(C)C(=O)C(O)Cc1ccccc1 (centres undefined) (H-[PhLac]-[NMeV]-Pro-OH; configuration not given here)
inactive: outcome (KB-3-1) | max response (NIH3T3) -4.85% | Potency (HEK293T [1]) | Potency (C33A) | Potency (CAOV3) | Potency (CASKI) | Potency (Es-2) | Potency (HeLa) | Potency (Hek293T [2]) | Potency (JEG-3) | Potency (OV90) | Potency (PA-1)

CCC(C)(O)C(O)C(=O)OCc1ccc(O[C@@H]2O[C@H](CO)[C@@H](O)[C@H](O)[C@H]2O)cc1 (some centres undefined)
inactive: outcome (KB-3-1) | max response (NIH3T3) -0.787% | Potency (HEK293T [1]) | Potency (C33A) | Potency (CAOV3) | Potency (CASKI) | Potency (Es-2) | Potency (HeLa) | Potency (Hek293T [2]) | Potency (JEG-3) | Potency (OV90) | Potency (PA-1)

COc1cc(C2Oc3c(O)cc(CCCO)cc3C2CO)ccc1O[C@H]1O[C@H](C)[C@@H](O)[C@H](O)[C@@H]1O (some centres undefined)
inactive: outcome (KB-3-1) | max response (NIH3T3) -0.439% | Potency (HEK293T [1]) | Potency (C33A) | Potency (CAOV3) | Potency (CASKI) | Potency (Es-2) | Potency (HeLa) | Potency (Hek293T [2]) | Potency (JEG-3) | Potency (OV90) | Potency (PA-1)
